Drawing on PubChem BioAssay (NCI), this text covers growth for 18 molecules.

Among the test systems are HT29 colon; SNB-75 CNS; SNB-19 CNS; U251 CNS; PC-3 prostate; SK-MEL-5 melanoma; UACC-62 melanoma; LOX IMVI melanoma; SK-MEL-28 melanoma.
What all share (assay): NCI-60 one-dose screen, 48 h (100 = growth as untreated, 0 = no growth, -100 = all killed)
Common to all, as to details: 10 µM unless noted

The panel holds about 83,000 compounds, 20% with a hit somewhere; the sample as a whole holds those more often.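 For each line, cells grew in 96-well plates with the test compound present at a single concentration for 48 hours.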 A number with no mark means an inactive call. Calls of active or inactive are those of the source. The calls were made as follows: active = growth percent below 10; inactive = the rest.

`Nc1nc(C(=O)N/N=C/c2ccc(F)cc2)nn1-c1ccc(S(N)(=O)=O)cc1`: the growth is 98.5% with HT29 colon; 83.1% in the test on SNB-75 CNS; 95.2% with SNB-19 CNS; 98.4% in the test on U251 CNS; 107% in the test with PC-3 prostate; 107% in the test with SK-MEL-5 melanoma. Also, the growth was 94.4% in the test on UACC-62 melanoma, 94.1% in the test on LOX IMVI melanoma and 107% in the test with SK-MEL-28 melanoma.

Regarding `OC1CSSC1Cn1cnc2c(Nc3ccc(OCc4cccc(F)c4)c(Cl)c3)ncnc21` (stereo not drawn), the growth in the test on HT29 colon is 3.96% (active); with SNB-75 CNS, 54.1%; in the test on SNB-19 CNS, -49.4% (active); in the test with U251 CNS it was -26.3% (active); with PC-3 prostate, -69.3% (active); in the test on SK-MEL-5 melanoma, -55.6% (active). The results for the growth in the test with UACC-62 melanoma, in the test with LOX IMVI melanoma and in the test on SK-MEL-28 melanoma were -68.9% (active), -82.6% (active) and -9.14% (active), respectively.

`CCNC(=O)N1CCc2c(Br)c3c(c(OC)c2C1Cc1ccc(OC)cc1)OCO3` (stereo not drawn): the growth is 14.4% in the test on HT29 colon; -7.7% (active) with SNB-75 CNS; 49.7% in the test with SNB-19 CNS; 32.3% in the test with U251 CNS; 27.9% in the test with PC-3 prostate; 28.9% in the test with SK-MEL-5 melanoma. The growth with UACC-62 melanoma was 20.7%; in the test with LOX IMVI melanoma, 32.6%; in the test on SK-MEL-28 melanoma, 55.9%.

Regarding `Cc1ncc(C(=O)Nc2ccc(CN3CCN(C)CC3)c(C(F)(F)F)c2)cc1C#Cc1cnc(N)c2ccc(C#N)cc12`, the growth with HT29 colon is -6.14% (active); with SNB-75 CNS it was -11.5% (active); in the test on SNB-19 CNS, 52%; in the test on U251 CNS it was 19.9%; in the test with PC-3 prostate it was 11.7%; in the test on SK-MEL-5 melanoma, -79.7% (active). Also, the growth is -8.26% (active) in the test on UACC-62 melanoma, -90% (active) in the test on LOX IMVI melanoma and -55.9% (active) in the test on SK-MEL-28 melanoma.

For `CC(C)(C)OC(=O)CN1CCc2c(sc3ncnc(N4CCN(c5ccc(F)cc5)CC4)c23)C1`, the growth in the test on HT29 colon was 98.7%; in the test on SNB-75 CNS, 82.6%; in the test with SNB-19 CNS, 88%; in the test on U251 CNS, 85.5%; with PC-3 prostate it was 69.2%; with SK-MEL-5 melanoma, 92%. In addition, the growth with UACC-62 melanoma was 68.4%; in the test on LOX IMVI melanoma, 96.7%; in the test on SK-MEL-28 melanoma it was 92.5%.

As to `COc1ccc(/C=C(/C(=O)N2CCNCC2)c2cc(OC)c(OC)c(OC)c2)cc1O`, the growth is 88.1% in the test with HT29 colon; 38.4% in the test with SNB-19 CNS; 19.6% with U251 CNS; 26.8% in the test on PC-3 prostate; 40% in the test with SK-MEL-5 melanoma; 32.5% with UACC-62 melanoma. The results for the growth in the test with LOX IMVI melanoma and with SK-MEL-28 melanoma were 44% and 55.5%, respectively.

In the case of `COc1cc(-c2ccc[nH]2)[nH]c1/C=C1\N=C(C)C(CC(=O)OCC(C)(C)C)=C1C`, the growth is -59.9% (active) in the test with HT29 colon; -23.8% (active) with SNB-75 CNS; -33.3% (active) with SNB-19 CNS; -95.6% (active) with U251 CNS; -88.3% (active) in the test with PC-3 prostate; -95.7% (active) in the test on SK-MEL-5 melanoma. Besides, the growth was -82.6% (active) in the test on UACC-62 melanoma, -88.3% (active) in the test with LOX IMVI melanoma and -78.2% (active) in the test with SK-MEL-28 melanoma.

Regarding `CC(C)c1ccc2c(c1)CC[C@H]1[C@](C)(C(=O)OCC#CCN3CCCC3)CCC[C@]21C`, the growth was 36.8% in the test on HT29 colon; 88.6% with SNB-75 CNS; 86.8% in the test with SNB-19 CNS; 69.2% with U251 CNS; 61.9% in the test with PC-3 prostate; 64.7% in the test on SK-MEL-5 melanoma. The growth in the test on UACC-62 melanoma was 55.4%; in the test with LOX IMVI melanoma it was 91.1%; in the test with SK-MEL-28 melanoma it was 76%.

Consider `CCOC(=O)c1c(NC(=O)c2ccccc2)sc2c3c(ccc12)OCN(C)C3`, for which the growth is -20.3% (active) in the test with HT29 colon; 79.3% in the test with SNB-75 CNS; -13% (active) in the test with U251 CNS; 21.7% in the test on PC-3 prostate; -40.3% (active) in the test on SK-MEL-5 melanoma; -71.2% (active) with UACC-62 melanoma. Besides, the results for the growth in the test with LOX IMVI melanoma and in the test on SK-MEL-28 melanoma were -90.8% (active) and -92.2% (active), respectively.

As to `COc1cccc(CNc2c3ccccc3nc3ccccc23)c1OC`, the growth is 14.4% with HT29 colon; 68% in the test on SNB-75 CNS; 35.5% in the test on SNB-19 CNS; 34.5% with U251 CNS; 37.6% in the test on PC-3 prostate; 55.8% with SK-MEL-5 melanoma. Further, the growth with UACC-62 melanoma was 51.3%; in the test with LOX IMVI melanoma, 13%; in the test on SK-MEL-28 melanoma, 66.1%.

Regarding `Cc1cc(Cl)nc(N2CCN(CCNc3ccnc4cc(Cl)ccc34)CC2)n1`, the growth is 10.5% in the test on HT29 colon; 87.5% in the test on SNB-75 CNS; 79.9% in the test on SNB-19 CNS; 55.3% with U251 CNS; 43.1% in the test with PC-3 prostate; -45.2% (active) in the test on SK-MEL-5 melanoma. In addition, the growth is 29.7% in the test with UACC-62 melanoma, -14.6% (active) in the test on LOX IMVI melanoma and 47.7% in the test on SK-MEL-28 melanoma.

`Cc1cc(C)c2c(c1)N(C)c1ncnc(-n3c(C)nc4cc(C)ccc43)c1CC2C` (stereo not drawn): the growth in the test on HT29 colon is 34.3%; with SNB-75 CNS it was 29.4%; in the test with SNB-19 CNS, 50.4%; in the test with U251 CNS it was 34.5%; with PC-3 prostate, 24.7%; with SK-MEL-5 melanoma, 13.6%. Also, the figures for the growth in the test on UACC-62 melanoma, in the test on LOX IMVI melanoma and in the test on SK-MEL-28 melanoma were 31.6%, 43.1% and 59%, respectively.

As to `CN(C)c1ccc(/C=N\NC(=O)c2ccc3nc(-c4ccc(Cl)cc4)[nH]c3c2)cc1`, the growth is 4.33% (active) with HT29 colon; 97.2% with SNB-75 CNS; 60.4% with SNB-19 CNS; 1.62% (active) in the test with U251 CNS; 46.8% in the test with PC-3 prostate; 89% in the test on SK-MEL-5 melanoma. Further, the growth with UACC-62 melanoma was 88.2%; with LOX IMVI melanoma it was 34%; with SK-MEL-28 melanoma, 71.9%.

For the molecule `COc1ccc(Oc2ccc(/C=C/C(=O)c3ccc(OC)c(OC)c3)cc2)cc1`, the growth is 86% with HT29 colon; 72.5% in the test on SNB-75 CNS; 85.8% with SNB-19 CNS; 68.9% in the test with U251 CNS; 81.6% with PC-3 prostate; 67.5% with UACC-62 melanoma. Besides, the growth in the test with LOX IMVI melanoma is 53.7%; with SK-MEL-28 melanoma, 93.7%.

Consider `CCCc1cc(=O)oc2c(C(=O)CC(C)C)c(O)c(CC=C(C)C)c(O)c12`, for which the growth is 57.3% in the test with HT29 colon; 52.6% in the test with SNB-75 CNS; 21.5% with SNB-19 CNS; 22.5% in the test with U251 CNS; 6.87% (active) with PC-3 prostate; -45.8% (active) with SK-MEL-5 melanoma. The values for the growth in the test with UACC-62 melanoma, in the test on LOX IMVI melanoma and in the test with SK-MEL-28 melanoma were -1.35% (active), 33.8% and 26.3%, respectively.

Consider `O=C(/C=C/c1ccccc1Cl)c1cccc(OCCCCOc2cccc(C(=O)/C=C/c3ccccc3Cl)c2)c1`, for which the growth in the test on HT29 colon is 96.9%; in the test with SNB-75 CNS, 86%; in the test on SNB-19 CNS, 100%; in the test on U251 CNS it was 90.3%; in the test with PC-3 prostate, 91.1%; in the test with SK-MEL-5 melanoma, 99.5%. For the same molecule, the results for the growth in the test with UACC-62 melanoma, with LOX IMVI melanoma and with SK-MEL-28 melanoma were 85.5%, 102% and 99.7%, respectively.

In the case of `CNCC[C@H](Oc1cccc2ccccc12)c1cccs1`, the growth in the test with HT29 colon was 71.8%; in the test on SNB-75 CNS it was 61.5%; in the test on SNB-19 CNS, 97.8%; in the test on U251 CNS it was 85.3%; in the test on PC-3 prostate it was 68.9%; with SK-MEL-5 melanoma, 93%. The growth was 91.3% in the test on UACC-62 melanoma, 74.1% in the test with LOX IMVI melanoma and 91.5% with SK-MEL-28 melanoma.

`CCCn1c(=S)sc2c(NNC(C)=O)nc(C)nc21`: the growth with HT29 colon is 103%; with SNB-75 CNS, 89.9%; in the test with SNB-19 CNS, 92.4%; in the test on U251 CNS, 91.1%; in the test on PC-3 prostate, 90.3%; in the test on UACC-62 melanoma, 93%. For the same molecule, the figures for the growth with LOX IMVI melanoma and in the test with SK-MEL-28 melanoma were 87% and 141%, respectively.
